Reference: PubChem BioAssay
Where “and” joins values, the source holds several entries; their conditions need not be identical. Equal values may be shown once. Calls of active or inactive are those of the source. Unless noted, no rule for the calls is given here.

Columns and labels:
[1] = circadian clock period modulators, cell-based, LOPAC library, luminescence reporter (AID 2774); conditions: circadian reporter cells, at 7 µM, actives lie on both sides;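 also: values are relative to mean of DMSO wells on each plate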
[2] = system: Hepatitis C virus NS3 helicase; assay: HCV NS3 helicase inhibitors, primary screen, biochemical, fluorescence polarization, LOPAC1280 library (AID 687035; in the data active = inhibition above about 37%); conditions: Purified HCV NS3 helicase, Cy5-dT15 ssDNA binding fluorescence polarization; stronger effect = higher value; concentration not given here
[3] = Cy5 fluorescence quenching or enhancement artefacts, artefact control for HCV NS3 helicase inhibitor project, biochemical, LOPAC1280 (AID 687037); conditions: Cy5-DNA-NS3h complex fluorescence interference counterscreen
[4] = system: Aerobactin synthetase IucA (Klebsiella pneumoniae, hypervirulent); assay: IucA enzyme inhibition, biochemical, LOPAC library, absorbance readout (AID 1346212); conditions: IucA enzyme assay, absorbance (OD) readout; stronger effect = lower value;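 tested at 8 µM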;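 also: 100% = no compound wells and 0% = no enzyme wells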
[5] = sensitizers of A549 cells to miR-34 induction, primary screen, imaging, A549 dox-inducible miR-34, nuclei and caspase counts (AID 1347080;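 active = compounds whose cell count with miR-34 switched on is under 0.7 times the count with it off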); conditions: A549 miR-34 inducible, Hoechst nuclei count, 48 h
[6] = phospholipid biosynthesis inhibitors in animal cells, primary screen, cell-based, LOPAC library, screen 4 (AID 1347384); conditions: phospholipid biosynthesis inhibition screen, at 10 µM
[7] = viability rescue of complex I mutant cybrids, primary screen, cell-based, galactose medium, ATP luminescence (AID 1645843;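 active = z-score of at least 1.8 in each of two replicates, scored against plate mean and spread of sample wells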;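 also: positive z means more ATP and so rescue of galactose-driven cybrid death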); conditions: complex I mutant cybrid cells, 72 h, stronger effect = higher value
[8] = hESC survival regulators, cell-based (AID 493140); conditions: human embryonic stem cell survival screen; stronger effect = higher value;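 also: cells exposed to compounds for four days before counting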
[9] = measured here: relative caspase fold change +Dox/-Dox
[10] = measured here: total cells with miR-34 induction, stronger effect = lower value
[11] = measured here: total cells without miR-34 induction
[12] = stronger effect = lower value, cell number ratio, induced over uninduced

Compound	period change [1]	inhibition [2]	fluorescence ratio (interference) [3]	remaining activity [4]	fold change ([5]; stronger effect = lower value)	fold change [5, 9]	cell count [5, 10]	cell count [5, 11]	outcome [6]	z-score [7]	fold change [5, 12]	survival [8]
COc1ccc2[nH]c3c(c2c1)CCNC3	-0.105 h (inactive)	1% (inactive)	0.9 (inactive)	108% (inactive)	1.02 (inactive)	0.898	10400	10200	inactive	0.28 (inactive)		
Clc1ccc(N2CC3CCC(C2)N3)nn1	-0.11 h (inactive)	-5% (inactive)	1 (inactive)	90.4% (inactive)	1 (inactive)	1.13	10400	10400	inactive	-0.28 (inactive)		
CO[C@H]1CC=C2CCN3CCC4=C(CC(=O)OC4)[C@]23C1	0.065 h (inactive)	-3% (inactive)	1 (inactive)	103% (inactive)		1.26	9420	10000	inactive	0.375 (inactive)	0.939 (inactive)	
CC(C)[C@H]1CN[C@H](C(=O)O)[C@H]1CC(=O)O		1% (inactive)	1 (inactive)	93.8% (inactive)	0.952 (inactive)	0.99	9550	10000	inactive	0.11 (inactive)		
CC(C)(O)[C@@H]1C2OC(=O)C1[C@]1(O)C[C@H]3O[C@]34C(=O)O[C@H]2[C@]14C (some centres not stated) (tested in a mixture with another compound)				128% (inactive)					inactive			
COc1ccc2c(c1)[C@@]13CCCC[C@H]1[C@@H](C2)NCC3	-0.085 h (inactive)	-5% (inactive)	1 (inactive)	108% (inactive)								
Cc1cc([C@@H]2CCCN2C)on1		-6% (inactive)	1 (inactive)	91.6% (inactive)	0.924 (inactive)	1.47	9420	10200	inactive	0.41 (inactive)		
N#CC(C#N)=Cc1cc(O)c(O)c(O)c1	-0.035 h (inactive)			109% (inactive)								61.5 (inactive)
c1ccc(C2(c3ccccc3)CC2C2=NCCN2)cc1 (configuration not stated)		-3% (inactive)	0.9 (inactive)	115% (inactive)		1.35	11300	10600	inactive	0.18 (inactive)	1.07 (inactive)	
O=C(O)c1cc[c]([Hg][Cl])cc1	0.155 h (inactive)	-5% (inactive)	1 (inactive)	-1.2% (active)								
Nc1ncnc2c1ncn2[C@@H]1O[C@H](COP(=O)(O)CP(=O)(O)OP(=O)(O)O)[C@H](O)C1O (some centres not stated)	0.01 h (inactive)	-1% (inactive)	1 (inactive)	111% (inactive)	1.06 (inactive)	0.784	11200	10600		2.36 (active)		
C[N+]1(C)C2CC(OC(=O)[C@H](CO)c3ccccc3)CC1C1OC12 (some centres not stated)	-0.095 hour (inactive) and 0.155 hour (inactive)	-1% (inactive) and 0% (inactive)	1 (inactive)	96.4% (inactive)	0.984 (inactive) and 1.04 (inactive)	0.938 and 1.11	10100 and 9050	10300 and 8720		0.475 (inactive) and 0.45 (inactive)		
O=C(OC1CCN(CCCl)CC1)C(c1ccccc1)c1ccccc1	-0.15 h (inactive)			106% (inactive)								
C=CCN1CC[C@]23c4c5ccc(O)c4O[C@@H]2/C(=N/N=C2\CC[C@@]4(O)C6Cc7ccc(O)c8c7[C@@]4(CCN6CC=C)[C@@H]2O8)CC[C@@]3(O)C1C5	0.015 h (inactive)			108% (inactive)								
